# Experimental data as given in PubChem BioAssay (NCI).
# The panel holds about 83,000 compounds, 20% with a hit somewhere; the sample as a whole holds those more often.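 48-hour exposure, single concentration, 96-well plates; percent growth endpoint where 0 means no net growth. Active: below 10.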 A number with no mark means an inactive call. The source made the active and inactive calls.
# Tested on: K-562 leukemia
# Assay: NCI-60 one-dose screen, 48 h (100 = growth as untreated, 0 = no growth, -100 = all killed)
# Settings: 10 µM unless noted
row,Compound,growth
1,COc1ccc2nc(-c3ccc(Cl)cc3)cc(-c3nnc(SCC(=O)Nc4ccc(/C(C)=N\O)cc4)o3)c2c1,15.9%
2,C/C(=C\c1cnc(C)s1)[C@@H]1C[C@@H]2O[C@@H]2CCC[C@H](C)[C@H](O)[C@@H](C)C(=O)C(C)(C)[C@@H](O)CC(=O)O1,11.8%
3,O=C(/C(=C\c1c(-c2ccccc2)[nH]c2ccccc12)S(=O)(=O)c1ccccc1)c1ccccc1,8% (active)
4,O=c1[nH]c(-c2cccc(F)c2)cc2cc(F)ccc12,14.1%
5,O=C1CS/C(=N/c2nnc(-c3ccc(O)cc3)s2)N1,95.6%
6,C[C@H](Oc1cc(-c2cnn(C3CCNCC3)c2)cnc1N)c1c(Cl)ccc(F)c1Cl,5.27% (active)
7,COCCOCCOCc1n(Cc2ccc3ccccc3n2)c2ccccc2[n+]1Cc1ccc2ccccc2n1,19.1%
8,CCOC(=O)c1cnn(-c2nc(-c3ccc(F)cc3)c(C#N)c(N3CCOCC3)n2)c1N,91.8%
9,CC(=O)c1c(OCC#N)ccc2c(C)cc(=O)oc12,69%
10,CN(CCC#N)C(=O)Nc1ccccc1,96.2%
11,C#Cc1ccccc1NC(=O)c1sc2nc3c(cc2c1N)CCCCC3,90.5%
12,COCCOC(=O)COc1ccc(OC)cc1,104%
13,C#C[C@@]1(O)[C@@H](CO)O[C@@H](n2cnc3c(-c4ccccc4)ncnc32)[C@@H]1O,105%
14,COc1cc(NCC(=O)Nc2cc(Nc3ccc(C)cc3)ncn2)c(Cl)c(OC)c1Cl,80.6%
